Results reported in PubChem BioAssay (NCI).
About 79,000 compounds went through this panel and 15% of them were active in at least one assay; those are over-represented in the sample as a whole. The source made the active and inactive calls. Cut-off read from the data, not from the text of the source: active = growth inhibition above about 70%; inactive = the rest.

Experiments:
[1] = NCI Yeast Anticancer Drug Screen. Data for the mlh1 strain (AID 171);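 note: 0% = growth of vehicle-treated control cultures of the same strain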; conditions: S. cerevisiae mlh1 strain growth inhibition, hits give high values
In short: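 Vehicle-normalised growth inhibition of a repair- or checkpoint-altered yeast strain following compound treatment.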

[2] = NCI Yeast Anticancer Drug Screen. Data for the sgs1 strain (AID 173);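 note: 0% = growth of vehicle-only control cultures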; conditions: S. cerevisiae sgs1 mutant, hits give high values
In short: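 Screen format: yeast with repair or checkpoint alterations, compound exposure, growth read relative to vehicle.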

[3] = NCI Yeast Anticancer Drug Screen. Data for the mlh1 rad18 strain (AID 175); conditions: S. cerevisiae mlh1 rad18 strain growth inhibition, hits give high values
In short: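 Vehicle-treated cultures served as the reference for growth inhibition in a yeast strain carrying DNA damage repair alterations exposed to each compound.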

[4] = NCI Yeast Anticancer Drug Screen. Data for the rad18 strain (AID 177); conditions: S. cerevisiae rad18 mutant growth inhibition, hits give high values
In short: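 Test articles were incubated with altered yeast defective in DNA damage repair. Results are given as inhibition of growth versus vehicle.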

[5] = NCI Yeast Anticancer Drug Screen. Data for the rad50EPP+ strain (AID 151);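 note: 0% = growth of vehicle-treated control cultures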; conditions: S. cerevisiae rad50 mutant strain, hits give high values
In short: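 In this screen, rad50EPP+ yeast were exposed to compounds. Growth inhibition was scored against vehicle-treated controls.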

[6] = NCI Yeast Anticancer Drug Screen. Data for the mgt1 strain (AID 153); conditions: S. cerevisiae mgt1 mutant growth inhibition, hits give high values
In short: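 mgt1 strain exposed; growth vs vehicle control recorded as inhibition.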

[7] = NCI Yeast Anticancer Drug Screen. Data for the rad50 strain (AID 155);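 note: 0% = growth of vehicle-only cultures of the same strain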; conditions: S. cerevisiae rad50 strain growth inhibition, hits give high values
In short: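 Genetically altered yeast (DNA repair pathway); compound treatment; growth inhibition vs vehicle ctrl.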

[8] = NCI Yeast Anticancer Drug Screen. Data for the mec2-1 strain (AID 157); conditions: S. cerevisiae mec2-1 strain, hits give high values
In short: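 Vehicle-treated cultures served as reference for growth inhibition of compound-exposed mec2-1 yeast.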

[9] = NCI Yeast Anticancer Drug Screen. Data for the rad14 strain (AID 159);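 note: 0% = growth of vehicle-treated control cultures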; conditions: S. cerevisiae rad14 strain growth inhibition, hits give high values
In short: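 Test compounds were applied to a repair-deficient yeast strain. Its growth was then compared with that of cultures given vehicle alone, and inhibition was expressed relative to those controls.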

[10] = NCI Yeast Anticancer Drug Screen. Data for the sgs1 mgt1 strain (AID 161);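 note: 0% = growth of cultures given vehicle only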; conditions: S. cerevisiae sgs1 mgt1 strain, hits give high values
In short: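 Genetically altered yeast, compound exposure, growth inhibition relative to vehicle.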

[11] = NCI Yeast Anticancer Drug Screen. Data for the CLN2oe strain (AID 163);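 note: 0% = growth of vehicle-only control cultures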; conditions: S. cerevisiae CLN2oe strain, hits give high values
In short: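 Inhibition relative to vehicle-treated yeast is reported. Cells: strain with genetic alteration in cell-cycle control, grown with compound.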

[12] = NCI Yeast Anticancer Drug Screen. Data for the cln2 rad14 strain (AID 165);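 note: 0% = growth equal to vehicle treated cultures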; conditions: S. cerevisiae cln2 rad14 strain, hits give high values
In short: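 Each compound was tested on cln2 rad14 yeast. Inhibition of growth was calculated against vehicle-exposed controls.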

[13] = NCI Yeast Anticancer Drug Screen. Data for the bub3 strain (AID 167); conditions: S. cerevisiae bub3 mutant strain, hits give high values
In short: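 Yeast carrying a defined mutation is treated with each compound, and growth is compared with that of vehicle-exposed cells to give inhibition.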

[14] = NCI Yeast Anticancer Drug Screen. Data for the wt2 strain (AID 169);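 note: 0% = growth of vehicle-treated yeast cultures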; conditions: S. cerevisiae wt2 strain growth inhibition, hits give high values
In short: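 Inhibition of yeast growth was determined after compound treatment, normalised to controls receiving only vehicle.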

[15] = NCI Yeast Anticancer Drug Screen. Data for the rad52 strain (AID 147);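 note: 0% = growth of vehicle-treated control cultures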; conditions: S. cerevisiae rad52 mutant growth inhibition, hits give high values
In short: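 Vehicle-treated cultures served as the reference for growth inhibition of compound-exposed yeast bearing a DNA repair mutation.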

[16] = at 5.0 µM (retest, dose inferred, filed as 0.5)
[17] = at 50.0 µM (retest, dose inferred, filed as 5.0)

Measured: growth inhibition

CCOC(=O)[C@H]1Nc2ccc(OC)cc2C2c3ccccc3CC21 (stereo partly specified)
active: [1]; at 100.0 µM 86% | [2]; at 33.0 µM 71% | [2]; at 100.0 µM 90% | [4]; at 100.0 µM 93%
inactive: [1]; at 1.2 µM -29% | [1]; at 3.7 µM -21% | [1]; at 11.0 µM -38% | [1]; at 33.0 µM 46% | [2]; at 1.2 µM 22% | [2]; at 3.7 µM 15% | [2]; at 11.0 µM 24% | [3]; [16] -13% | [3]; [17] 34% | [3]; at 50.0 µM 60.4% | [4]; at 1.2 µM 1% | [4]; at 3.7 µM -9% | [4]; at 11.0 µM 3% | [4]; at 33.0 µM 56%

Cc1ccccc1N=Cc1cc(Cl)ccc1O
inactive: [5]; at 1.2 µM 3% | [5]; at 3.7 µM 18% | [5]; at 11.0 µM 35% | [5]; at 33.0 µM 58% | [6]; at 1.2 µM -1% | [6]; at 3.7 µM -4% | [6]; at 11.0 µM -2% | [6]; at 33.0 µM 14% | [7]; at 1.2 µM -5% | [7]; at 3.7 µM -1% | [7]; [16] -74% | [7]; at 11.0 µM 10% | [7]; at 33.0 µM 44% | [7]; [17] 66% | [7]; at 50.0 µM 51.3% | [8]; at 1.2 µM 1% | [8]; at 3.7 µM -1% | [8]; [16] -7% | [8]; at 11.0 µM 1% | [8]; at 33.0 µM 2% | [8]; [17] 16% | [8]; at 50.0 µM 35.7% | [8]; at 100.0 µM 53% | [9]; at 1.2 µM -2% | [9]; at 3.7 µM 1% | [9]; at 11.0 µM 11% | [9]; at 33.0 µM 44% | [10]; [16] -13% | [10]; [17] 44% | [10]; at 50.0 µM 26.5% | [11]; at 1.2 µM 2% | [11]; at 3.7 µM 3% | [11]; at 11.0 µM 8% | [11]; at 33.0 µM 12% | [11]; at 100.0 µM 60% | [12]; [16] -32% | [12]; [17] -16% | [12]; at 50.0 µM -13.1% | [13]; at 1.2 µM -6% | [13]; at 3.7 µM -4% | [13]; [16] -68% | [13]; at 11.0 µM -1% | [13]; at 33.0 µM 16% | [13]; [17] -4% | [13]; at 50.0 µM 42% | [14]; at 1.2 µM -1% | [14]; at 3.7 µM 0% | [14]; at 11.0 µM -1% | [14]; at 33.0 µM 2% | [1]; at 1.2 µM 7% | [1]; at 3.7 µM -5% | [1]; at 11.0 µM 0% | [1]; at 33.0 µM 22% | [2]; at 1.2 µM -2% | [2]; at 3.7 µM -3% | [2]; at 11.0 µM 4% | [2]; at 33.0 µM 20% | [3]; [16] -73% | [3]; [17] 18% | [3]; at 50.0 µM 67%
active: [5]; at 100.0 µM 85% | [6]; at 100.0 µM 89% | [7]; at 100.0 µM 98% | [9]; at 100.0 µM 98% | [13]; at 100.0 µM 90% | [14]; at 100.0 µM 73% | [1]; at 100.0 µM 87% | [2]; at 100.0 µM 92%

Cc1cccc[n+]1C1CCc2c(ccc3ccccc23)C1=O (stereo unspecified)
inactive: [15]; at 1.2 µM 5% | [15]; at 3.7 µM 2% | [15]; at 11.0 µM 1% | [15]; at 33.0 µM 14% | [5]; at 1.2 µM 6% | [5]; at 3.7 µM 9% | [5]; at 11.0 µM 8% | [5]; at 33.0 µM 37% | [5]; at 100.0 µM 63% | [6]; at 1.2 µM -4% | [6]; at 3.7 µM 2% | [6]; at 11.0 µM 0% | [6]; at 33.0 µM 2% | [6]; at 100.0 µM 35% | [8]; at 1.2 µM -1% | [8]; at 3.7 µM -4% | [8]; [16] 2% | [8]; at 11.0 µM -1% | [8]; at 33.0 µM 2% | [8]; at 100.0 µM 62% | [9]; at 1.2 µM 4% | [9]; at 3.7 µM 2% | [9]; at 11.0 µM 3% | [9]; at 33.0 µM 12% | [9]; at 100.0 µM 61% | [10]; [16] 3% | [10]; [17] 55% | [12]; [16] 0% | [12]; [17] 26% | [12]; at 50.0 µM 26.6% | [13]; at 1.2 µM -2% | [13]; at 3.7 µM 0% | [13]; [16] -4% | [13]; at 11.0 µM 3% | [13]; at 33.0 µM 18% | [14]; at 1.2 µM -6% | [14]; at 3.7 µM -8% | [14]; at 11.0 µM -11% | [14]; at 33.0 µM -9% | [14]; at 100.0 µM 65% | [1]; at 1.2 µM 2% | [1]; at 3.7 µM 1% | [1]; at 11.0 µM 2% | [1]; at 33.0 µM 10% | [1]; at 100.0 µM 68% | [2]; at 1.2 µM -14% | [2]; at 3.7 µM -6% | [2]; at 11.0 µM -26% | [2]; at 33.0 µM -5% | [2]; at 100.0 µM 69% | [3]; [16] 2% | [4]; at 1.2 µM 2% | [4]; at 3.7 µM 3% | [4]; at 11.0 µM 2% | [4]; at 33.0 µM 6%
active: [15]; at 100.0 µM 70% | [8]; [17] 70% | [8]; at 50.0 µM 74.3% | [10]; at 50.0 µM 93.3% | [13]; [17] 70% | [13]; at 50.0 µM 98.2% | [13]; at 100.0 µM 72% | [3]; [17] 73% | [3]; at 50.0 µM 89.7% | [4]; at 100.0 µM 79%
